Here are results for 5 compounds from PubChem BioAssay.

The test system of assay [1] is PRMT1 (protein arginine N-methyltransferase 1). The experiment in a line: PRMT1 binders on small-molecule microarrays, primary screen, biochemical, small-molecule microarray, 635 nm fluorescence (AID 1088).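 Note: binding of Prmt1 protein to compounds spotted on small-molecule microarray slides.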 Particulars: small-molecule microarray binding, higher = more signal.
Assay [2] is described as follows: yeast growth modulation, basal conditions, primary screen, YJM789 clinical isolate, OD600, 24 h (AID 1089).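 Note: growth of clinical yeast isolate S. cerevisiae YJM 789 seeded 1000 cells per well; test concentration not given here.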 Particulars: S. cerevisiae YJM789 growth, higher = more signal, called active from +8 up or from −8 down.
Assay [3] can be described thus: fission yeast growth modulation, primary screen, strain 972, OD600, 24 h, no modulator (AID 1090).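 Note: basal condition with compound alone and no growth modifier present; test concentration not given here.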 To be noted: S. pombe 972 growth, higher = more signal, called active from +8 up or from −8 down.
Assay [4] is described as follows: S. cerevisiae growth modulation with rapamycin, primary screen, strain BY4716, OD600, 96 h (AID 1091). Note: test concentration not given here. Particulars: higher = more signal, called active from +8 up or from −8 down.
Assay [5] deals with Torsin-1A-interacting protein 2 (Homo sapiens) (UniProt Q8NFQ8). Nature of the assay: LULL1 binders on small-molecule microarray, primary screen, cell lysate, human LULL1 lysate, 635/667 nm fluorescence (AID 1092).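 Note: probe is lysate of COS7 cells overexpressing human LULL1; score merges per-feature 667 nm fluorescence with signal-to-noise.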 To be noted: hLULL1 lysate binding, 635 nm fluorescence, higher = more signal.
Sequence of Torsin-1A-interacting protein 2 (Homo sapiens) (Q8NFQ8 whole entry, looked up): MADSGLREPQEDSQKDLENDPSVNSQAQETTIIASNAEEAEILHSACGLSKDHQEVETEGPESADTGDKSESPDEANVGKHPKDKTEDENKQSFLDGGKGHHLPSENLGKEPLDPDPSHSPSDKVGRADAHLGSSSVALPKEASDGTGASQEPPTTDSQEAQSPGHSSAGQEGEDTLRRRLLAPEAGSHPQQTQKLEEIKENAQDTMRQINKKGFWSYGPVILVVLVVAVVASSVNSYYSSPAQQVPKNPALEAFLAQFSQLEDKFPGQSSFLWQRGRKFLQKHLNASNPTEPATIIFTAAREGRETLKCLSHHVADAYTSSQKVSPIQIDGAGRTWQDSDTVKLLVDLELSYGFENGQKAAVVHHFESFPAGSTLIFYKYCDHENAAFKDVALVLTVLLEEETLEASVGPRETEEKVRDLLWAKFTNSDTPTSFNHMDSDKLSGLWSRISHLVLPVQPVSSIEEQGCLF
The nature of assay [6]: E. coli growth modulation, two-sided OD650, primary screen, E. coli filamentation project, strain DRC41, 24 h (AID 1093).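 Note: MC1000 strain lacking acrAB efflux and sulA so SOS filamentation is blocked; test concentration not given here.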 To be noted: OD650, 24 h, higher = more signal, called active from +8 up or from −8 down.
The nature of assay [7]: small-molecule microarray binders of probe aLefty2, primary screen, biochemical, biotinylated probe, 635/667 nm fluorescence (AID 1094).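 Note: score merges spot fluorescence near 667 nm with spot signal-to-noise ratio.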 To be noted: higher = more signal.
For assay [8], the system named is Noggin (protein binding on small-molecule microarray). Nature of the assay: Noggin binders on small-molecule microarray, primary screen, biochemical, 635/667 nm fluorescence (AID 1095).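 Note: score merges 667 nm feature fluorescence with signal to noise over triplicate slides.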 Particulars: 635 nm fluorescence, higher = more signal.
In assay [9] the target is Neurogenic locus notch homolog protein 3 (Homo sapiens) (UniProt Q9UM47). The experiment in a line: NOTCH3 binders on small-molecule microarray, primary screen, biochemical, 635/667 nm fluorescence (AID 1096). Particulars: NOTCH3 binding, 635 nm fluorescence, higher = more signal.
Sequence of Neurogenic locus notch homolog protein 3 (Homo sapiens) (Q9UM47 whole entry, looked up): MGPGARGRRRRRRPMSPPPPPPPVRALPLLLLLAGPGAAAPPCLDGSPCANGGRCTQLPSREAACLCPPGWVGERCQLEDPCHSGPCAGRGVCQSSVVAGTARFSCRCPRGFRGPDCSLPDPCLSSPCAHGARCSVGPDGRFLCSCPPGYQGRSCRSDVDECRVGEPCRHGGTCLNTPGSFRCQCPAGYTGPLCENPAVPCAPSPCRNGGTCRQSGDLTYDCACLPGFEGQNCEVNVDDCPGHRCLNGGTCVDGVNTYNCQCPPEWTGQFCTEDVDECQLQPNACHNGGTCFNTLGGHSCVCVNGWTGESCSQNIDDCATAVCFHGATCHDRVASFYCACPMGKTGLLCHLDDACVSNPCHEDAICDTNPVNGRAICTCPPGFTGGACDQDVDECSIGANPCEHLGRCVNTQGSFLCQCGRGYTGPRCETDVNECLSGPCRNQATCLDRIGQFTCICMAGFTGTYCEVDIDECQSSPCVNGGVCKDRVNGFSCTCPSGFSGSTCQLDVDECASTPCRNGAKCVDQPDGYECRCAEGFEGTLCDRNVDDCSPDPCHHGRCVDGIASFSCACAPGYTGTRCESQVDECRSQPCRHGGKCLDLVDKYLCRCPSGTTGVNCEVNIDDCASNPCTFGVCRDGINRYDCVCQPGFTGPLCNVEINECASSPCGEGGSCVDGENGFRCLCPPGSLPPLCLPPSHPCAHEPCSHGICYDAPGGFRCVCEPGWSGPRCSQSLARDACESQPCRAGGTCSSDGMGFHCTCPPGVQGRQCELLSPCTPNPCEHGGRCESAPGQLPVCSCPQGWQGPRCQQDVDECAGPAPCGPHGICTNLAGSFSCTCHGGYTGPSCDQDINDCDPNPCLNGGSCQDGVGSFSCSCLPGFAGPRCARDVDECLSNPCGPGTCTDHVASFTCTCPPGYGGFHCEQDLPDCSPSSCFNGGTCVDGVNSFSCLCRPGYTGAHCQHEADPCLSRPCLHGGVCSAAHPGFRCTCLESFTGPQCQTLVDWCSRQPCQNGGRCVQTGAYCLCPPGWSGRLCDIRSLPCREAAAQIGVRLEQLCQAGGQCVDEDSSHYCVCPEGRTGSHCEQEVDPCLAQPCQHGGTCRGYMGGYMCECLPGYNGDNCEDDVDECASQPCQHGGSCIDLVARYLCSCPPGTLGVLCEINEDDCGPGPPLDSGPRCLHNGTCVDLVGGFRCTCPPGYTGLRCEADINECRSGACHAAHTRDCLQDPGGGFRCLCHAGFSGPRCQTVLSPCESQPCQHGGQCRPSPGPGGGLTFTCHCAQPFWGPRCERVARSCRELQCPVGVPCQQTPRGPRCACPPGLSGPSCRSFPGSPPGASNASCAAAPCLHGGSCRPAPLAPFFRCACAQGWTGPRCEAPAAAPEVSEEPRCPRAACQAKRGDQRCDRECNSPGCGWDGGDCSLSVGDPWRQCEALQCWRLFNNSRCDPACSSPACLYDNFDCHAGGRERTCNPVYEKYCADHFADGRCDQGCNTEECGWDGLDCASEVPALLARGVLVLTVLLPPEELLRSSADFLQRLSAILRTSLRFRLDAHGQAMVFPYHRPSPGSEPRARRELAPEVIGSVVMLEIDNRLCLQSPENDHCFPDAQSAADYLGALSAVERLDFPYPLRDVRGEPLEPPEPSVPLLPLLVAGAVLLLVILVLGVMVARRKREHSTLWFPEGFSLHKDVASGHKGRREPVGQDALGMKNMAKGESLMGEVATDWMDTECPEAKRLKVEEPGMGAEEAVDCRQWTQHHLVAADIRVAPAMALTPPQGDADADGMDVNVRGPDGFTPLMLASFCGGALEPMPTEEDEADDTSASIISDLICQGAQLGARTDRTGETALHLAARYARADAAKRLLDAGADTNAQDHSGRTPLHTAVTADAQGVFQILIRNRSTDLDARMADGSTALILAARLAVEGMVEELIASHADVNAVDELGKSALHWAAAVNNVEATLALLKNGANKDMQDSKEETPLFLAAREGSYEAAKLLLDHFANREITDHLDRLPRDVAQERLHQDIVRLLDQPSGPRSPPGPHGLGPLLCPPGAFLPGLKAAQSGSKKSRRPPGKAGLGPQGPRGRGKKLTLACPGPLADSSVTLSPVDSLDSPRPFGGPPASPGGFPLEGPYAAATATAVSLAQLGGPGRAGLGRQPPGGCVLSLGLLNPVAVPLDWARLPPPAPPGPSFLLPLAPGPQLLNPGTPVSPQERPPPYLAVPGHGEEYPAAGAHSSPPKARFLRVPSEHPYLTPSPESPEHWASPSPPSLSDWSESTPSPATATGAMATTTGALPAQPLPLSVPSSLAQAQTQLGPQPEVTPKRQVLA
Assay [10] is described as follows: small-molecule microarray binders of probe aEGFR, primary screen, biochemical, biotinylated probe, 635/667 nm fluorescence (AID 1097).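 Note: probe is a biotinylated anti-EGFR antibody binding compounds printed on slides; score combines fluorescence near 667 nm and signal to noise of each spot.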 To be noted: higher = more signal.
For assay [11], the system named is Plasmodium falciparum Sir2 (PF13_0152, Sir2A). Nature of the assay: pfSir2 binders on small-molecule microarrays, primary screen, biochemical, small-molecule microarray, 635 nm fluorescence (AID 1098).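 Note: score merges spot fluorescence intensity with its signal-to-noise ratio.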 To be noted: small-molecule microarray binding, fluorescence 635 nm; higher = more signal.
Assay [12] can be described thus: small-molecule microarray binders of probe aDKK1, primary screen, biochemical, biotinylated probe, 635/667 nm fluorescence (AID 1099).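 Note: score merges 667nm spot fluorescence with signal to noise across triplicate slides; reference of the scale not given here.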 To be noted: higher = more signal.
A short description of assay [13]: small-molecule microarray binders of probe aCHRDL2, primary screen, biochemical, biotinylated probe, 635/667 nm fluorescence (AID 1100). To be noted: higher = more signal.
Assay [14] is described as follows: splicing luciferase reporter signal modulators, primary screen, spliceosome inhibition project, cell-based, HEK293, splice +/- reporter (AID 1101).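 Note: HEK293 cells carrying a splicing-competent luciferase reporter gene; test concentration not given here.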 To be noted: luminescence, 24 h, higher = more signal, called active from +8 up or from −8 down.
The target of assay [15] is Fibroblast growth factor 10 (Homo sapiens) (UniProt O15520). The experiment in a line: FGF10 binders on small-molecule microarrays, primary screen, biochemical, small-molecule microarray, 635 nm fluorescence (AID 1102). To be noted: FGF10 binding, fluorescence 635 nm, higher = more signal.
Sequence of Fibroblast growth factor 10 (Homo sapiens) (O15520 whole entry, looked up): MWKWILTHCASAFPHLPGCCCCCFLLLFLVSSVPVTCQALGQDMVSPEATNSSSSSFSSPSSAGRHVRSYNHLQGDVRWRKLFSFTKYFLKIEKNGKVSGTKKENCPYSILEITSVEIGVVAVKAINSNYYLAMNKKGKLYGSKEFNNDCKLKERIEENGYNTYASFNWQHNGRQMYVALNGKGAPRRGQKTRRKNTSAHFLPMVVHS
For assay [16], the system named is glycogen synthase kinase-3 (GSK3A per assay name; protocol says GSK3B). Nature of the assay: GSK3 binders on small-molecule microarrays, primary screen, biochemical, small-molecule microarray, 635 nm fluorescence, GSK3A (AID 1103). Note: the record names both GSK3A and GSK3B. To be noted: small-molecule microarray binding, fluorescence 635 nm; higher = more signal.
For assay [17], the target named is Epidermal growth factor receptor (Homo sapiens) (UniProt P00533). The experiment in a line: EGFR binders on small-molecule microarrays, primary screen, biochemical, small-molecule microarray, 635 nm fluorescence (AID 1104).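 Note: score merges 667 nm emission intensity with spot signal to noise over triplicate slides.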 To be noted: EGFR binding, higher = more signal.
Sequence of Epidermal growth factor receptor (Homo sapiens) (P00533 whole entry, looked up): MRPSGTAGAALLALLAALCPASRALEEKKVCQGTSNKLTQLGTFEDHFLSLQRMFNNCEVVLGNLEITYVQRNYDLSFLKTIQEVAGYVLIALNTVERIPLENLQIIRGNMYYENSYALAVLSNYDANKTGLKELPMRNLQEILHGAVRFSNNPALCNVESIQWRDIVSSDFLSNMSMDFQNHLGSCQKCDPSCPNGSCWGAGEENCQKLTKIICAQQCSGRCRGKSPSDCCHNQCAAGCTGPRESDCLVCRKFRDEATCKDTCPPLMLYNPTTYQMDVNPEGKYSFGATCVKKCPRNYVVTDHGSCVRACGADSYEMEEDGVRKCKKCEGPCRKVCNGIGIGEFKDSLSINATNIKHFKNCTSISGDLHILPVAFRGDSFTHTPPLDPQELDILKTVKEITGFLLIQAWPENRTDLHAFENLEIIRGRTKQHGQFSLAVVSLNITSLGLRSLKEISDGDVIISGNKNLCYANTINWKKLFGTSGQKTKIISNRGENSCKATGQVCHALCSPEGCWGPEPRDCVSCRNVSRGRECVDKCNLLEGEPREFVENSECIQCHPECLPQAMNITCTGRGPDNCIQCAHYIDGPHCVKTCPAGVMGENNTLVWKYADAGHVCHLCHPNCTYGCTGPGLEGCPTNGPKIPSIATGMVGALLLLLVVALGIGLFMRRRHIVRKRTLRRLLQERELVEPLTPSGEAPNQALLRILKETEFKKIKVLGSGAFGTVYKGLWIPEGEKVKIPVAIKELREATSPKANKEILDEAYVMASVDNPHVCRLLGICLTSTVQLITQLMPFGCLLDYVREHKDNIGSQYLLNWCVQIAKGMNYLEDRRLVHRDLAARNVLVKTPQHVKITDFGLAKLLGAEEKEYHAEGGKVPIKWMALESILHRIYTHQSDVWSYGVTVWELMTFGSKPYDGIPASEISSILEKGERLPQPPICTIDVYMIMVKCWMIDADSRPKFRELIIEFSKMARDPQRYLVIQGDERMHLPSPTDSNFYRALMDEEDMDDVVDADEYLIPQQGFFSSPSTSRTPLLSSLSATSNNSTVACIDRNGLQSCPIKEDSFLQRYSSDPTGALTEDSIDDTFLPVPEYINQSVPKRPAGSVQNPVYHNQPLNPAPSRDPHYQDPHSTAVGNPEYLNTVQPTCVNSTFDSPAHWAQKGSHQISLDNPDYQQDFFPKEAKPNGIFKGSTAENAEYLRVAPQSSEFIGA
Assay [18] concerns the target Follistatin-related protein 3 (Homo sapiens) (UniProt O95633). The experiment in a line: FSTL3 binders on small-molecule microarrays, primary screen, biochemical, small-molecule microarray, 635 nm fluorescence (AID 1105).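 Note: score merges emission near 667 nm and signal to noise per printed spot across three slides.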 To be noted: FSTL3 binding, higher = more signal.
Assay [19] has as its target Dickkopf-related protein 1 (Homo sapiens) (UniProt O94907). Nature of the assay: DKK1 binders on small-molecule microarrays, primary screen, biochemical, small-molecule microarray, 635 nm fluorescence scan (AID 1106).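 Note: score merges emission near 667 nm with signal to noise over three replicate slides.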 Particulars: DKK1 binding, higher = more signal.
The test system of assay [20] is Inhibin beta A chain (activin A). The experiment in a line: INHBA (activin A) binders on microarrays, primary screen, biochemical, small-molecule microarray, 635 nm fluorescence scan (AID 1107).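 Note: mouse activin A protein probed at 4.33 µg/mL on printed slides; score merges bound-protein fluorescence near 667 nm with spot signal-to-noise.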 To be noted: small-molecule microarray binding, higher = more signal.

Active and inactive are the calls of the source.

Sequence of Follistatin-related protein 3 (Homo sapiens) (O95633 whole entry, looked up): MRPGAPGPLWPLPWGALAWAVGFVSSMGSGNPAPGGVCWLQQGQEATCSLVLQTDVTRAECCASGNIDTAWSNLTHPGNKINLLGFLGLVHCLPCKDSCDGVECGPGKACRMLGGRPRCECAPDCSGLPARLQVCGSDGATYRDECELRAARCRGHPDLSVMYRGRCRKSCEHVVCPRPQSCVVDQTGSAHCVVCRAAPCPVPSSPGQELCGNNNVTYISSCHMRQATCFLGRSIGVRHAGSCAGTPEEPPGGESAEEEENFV
Sequence of Dickkopf-related protein 1 (Homo sapiens) (O94907 whole entry, looked up): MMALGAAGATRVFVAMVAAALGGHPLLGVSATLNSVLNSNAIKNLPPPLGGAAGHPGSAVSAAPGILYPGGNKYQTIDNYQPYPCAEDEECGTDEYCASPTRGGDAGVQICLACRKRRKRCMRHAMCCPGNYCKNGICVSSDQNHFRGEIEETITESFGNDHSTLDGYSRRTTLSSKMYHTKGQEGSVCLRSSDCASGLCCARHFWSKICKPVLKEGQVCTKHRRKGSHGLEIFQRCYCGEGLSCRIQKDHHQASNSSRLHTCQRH

As for `CON=C(C)CCC(=O)OC[C@H]1O[C@H](c2ccccc2)C=C[C@@H]1Oc1ccc(OC)cc1`, the composite z-score in assay [1] was 0.0846; in assay [5], -0.225; in assay [7], -0.176; in assay [8], 0.411; in [9] it was -0.0061; in [10], -0.0783. Besides, the composite z-score in [11] is 0.712; in assay [12], -0.174; in assay [13], -0.15; in [15], 0.142; in assay [16] it was -0.496; in assay [17], 0.213. Also, the composite z-score is 0.189 in assay [18], 0.474 in assay [19] and 0.854 in [20]. Moreover, the z-score in assay [2] is 1.34 (inactive); in assay [3] it was -0.241 (inactive); in assay [4], 1.4 (inactive); in assay [6], 0.403 (inactive); in [14], 0.115 (inactive).
Consider `COc1ccc(O[C@@H]2[C@H](O)CO[C@@H]2C=Cc2ccccc2)cc1`, for which the composite z-score in [1] is 0.123; in assay [5], 0.11; in [7], -0.238; in assay [8], 0.135; in assay [9], 0.0877; in assay [10], -0.163. The composite z-score in assay [11] was 0.638; in assay [12], -0.228; in assay [13] it was -0.256; in assay [15], -0.0055; in assay [16] it was -0.0208; in assay [17] it was -0.169. Moreover, the composite z-score stood at 0.367 in assay [18], 0.148 in assay [19] and 0.448 in [20]. Also, the z-score was -0.565 (inactive) in [2]; -1.51 (inactive) in assay [3]; 0.0945 (inactive) in [4]; 0.0038 (inactive) in [6]; -1.63 (inactive) in assay [14].
Consider `O=C(NN=C1C[C@@H](O)[C@@H](O)[C@@H]2[C@@H]3C(=O)N(Cc4ccccc4)C(=O)[C@@H]3CC[C@@H]12)OCc1ccccc1`, for which the composite z-score in assay [1] was -0.395; in assay [5] it was -0.802; in [7], -0.112; in assay [8], 0.509; in assay [9], 0.188; in assay [10], 0.0551. Moreover, the composite z-score is 0.0168 in [11]; -0.293 in [12]; -0.284 in assay [13]; 0.0818 in [15]; 0.329 in assay [16]; 0.263 in [17]. Further, the composite z-score in assay [18] was determined as 0.31; in assay [19], 0.357; in assay [20] it was 0.198. The z-score in assay [2] was -0.227 (inactive); in assay [3], -0.148 (inactive); in assay [4], -0.413 (inactive); in [6] it was 0.258 (inactive); in assay [14], -0.566 (inactive).
Consider `C[C@@H](ON=C1[C@H]2CCn3c(=O)n(-c4ccccc4)c(=O)n3[C@H]2[C@H](O)[C@@H]2O[C@H]12)c1cn([C@@H]2COC[C@H]2O)nn1`, for which the composite z-score was 0.556 in [1]; -0.219 in [5]; -0.152 in assay [7]; 0.57 in assay [8]; 0.72 in assay [9]; -0.0788 in assay [10]. The composite z-score in assay [11] is 0.507; in assay [12] it was -0.235; in [13], -0.511; in [15], 0.31; in assay [16], 0.555; in [17] it was 0.702. Also, the composite z-score was determined as 0.51 in [18], 0.446 in assay [19] and 0.0788 in [20]. In addition, the z-score in [2] was -0.638 (inactive); in assay [3] it was 0.636 (inactive); in assay [4] it was 0.0921 (inactive); in [6], 0.389 (inactive); in assay [14], 0.413 (inactive).
`COC(=O)NCC=Cc1nc(CCCO)co1`: the composite z-score is -0.227 in assay [1]; 0.39 in assay [5]; -0.0139 in assay [7]; 0.501 in [8]; 0.903 in assay [9]; 0.0678 in assay [10]. Moreover, the composite z-score was 0.439 in [11]; -0.414 in [12]; -0.576 in assay [13]; 0.534 in [15]; 0.926 in assay [16]; 0.581 in assay [17]. Moreover, the results for the composite z-score in [18], in [19] and in assay [20] were 0.887, 0.617 and 0.163, respectively. Further, the z-score in assay [2] was 0.084 (inactive); in assay [3] it was 0.211 (inactive); in [4] it was 0.214 (inactive); in [6], 0.423 (inactive); in assay [14], 0.566 (inactive).
